# Laboratory results taken from article PMC5540273 (PLoS ONE, 2017).
# Tested on: GAK
# Details: concentration: 1 μM, replicates: in singlicate; n = 1
# 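Also: KINOMEscan kinase panel screen.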
row,SMILES,%Inh
1,Cn1cncc1-c1ccc2ncnc(Nc3ccc(OCc4ccccc4)cc3)c2c1 [GW320571],0%
2,Cc1cc(-c2ccc3c(c2)CC[C@@H](N[C@@H](C)c2ccccc2)C3)cnc1N.Cl [GW412617],33%
3,Fc1cccc(COc2nnc(-c3ccc4c(c3)CCO4)o2)c1,2%
4,O=C(Nc1n[nH]c2cc(-c3cccc(F)c3F)ccc12)C1CC1 [SB-733894],6%
5,COc1cc(Nc2nccc(N3CCC(NC(=O)Nc4cc(C)ccc4C)C3)n2)cc(OC)c1OC (centres unmarked) [GSK1379762],28%
6,CC(C)(C)c1ccc(C(=O)Nc2cn3cc(Cl)ccc3n2)cc1,0%
7,COc1ccc2nc(-c3cccc(C)n3)nc(Nc3ccncc3)c2c1 [GSK204919],8%
8,Cc1c(O)cccc1Nc1ccnc2ccc(C(F)(F)F)cc12.Cl [GW466413],64%
9,Cc1ccc(-c2cc(-c3c[nH]nc3-c3ccccn3)ccn2)cc1 [GW684088],80%
10,O=S(=O)(c1ccc(-c2ccnc3[nH]ccc23)cc1)N1CCCC1 [GSK846226],28%
11,Cn1ccc2ncnc(Oc3cccc(C(=O)Nc4ccccc4)c3)c21,0%
12,CCCc1ccc(S(=O)(=O)NC2CCN(c3ccnc(Nc4ccc(F)cc4)n3)C2)cc1 (centres unmarked) [GSK1379715],10%
13,O=C1NC(=O)C(N2CCc3ccccc32)=C1c1ccccc1Cl [SB-373598],0%
14,COC(=O)c1c(-c2ccccc2)c2cc(OC)ccc2c(=O)n1Cc1ccccc1,6%
